Reference: PubChem BioAssay AID1159580 (chemical genetic matrix, 2015)
About 2,000 (36%) of roughly 5,500 compounds were called active. Not shown: some 18% with an inconclusive outcome. Rule as the data show it: active = normalized growth mostly below about 0.91 (no sharp cut-off); inconclusive = no clear call, values can overlap the other calls; inactive = mostly above about 0.92. Some of the results follow.

Assay: chemical genetic growth profiling, strain panel (AID 1159580);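 also: tested at 20 µM; growth read once vehicle control cultures reached saturation at 30 °C; 1 = growth at the plate median or of vehicle wells; lower values mean less growth of the strain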
Details: S. cerevisiae deletion strains, growth OD
[1] = locus YAL013W, strain DEP1, hits give low values
[2] = locus YDR150W, strain NUM1, hits give low values
[3] = locus YPL055C, strain LGE1, hits give low values

Measured: normalized growth

COC(=O)c1c(-c2cc(OC)c(OC)c(OC)c2)c2ccc(OCc3ccccn3)cc2c(=O)n1-c1ccc(N)cc1
inactive: [1] 1.02 | locus YAL040C, strain CLN3, hits give low values 1.01 | locus YCL061C, strain MRC1 (second series), hits give low values 0.999 | [2] 1.01 | locus YDR363W, strain ESC2, hits give low values 1.01 | locus YER002W, strain NOP16, hits give low values 1.03 | locus YMR307W, strain GAS1, hits give low values 1.01 | locus YNL128W, strain TEP1, hits give low values 1.02 | locus YNL175C, strain NOP13, hits give low values 1.03 | locus YNL197C, strain WHI3, hits give low values 1.04 | locus YNL224C, strain SQS1, hits give low values 1.04 | locus YOR083W, strain WHI5 (second series), hits give low values 1.01 | [3] 1.02

O=C(CCCCCCCCC(=O)c1ccccc1)c1ccccc1
inactive: [1] 0.996 | locus YBR229C, strain ROT2, hits give low values 1 | locus YCL061C, strain MRC1, hits give low values 1.01 | locus YDL101C, strain DUN1, hits give low values 1.01 | [2] 0.918 | locus YEL061C, strain CIN8, hits give low values 1.01 | locus YGR078C, strain PAC10, hits give low values 1.02 | locus YHR030C, strain SLT2, hits give low values 0.964 | locus YHR087W, strain rtc3, hits give low values 1.05 | locus YJL187C, strain SWE1, hits give low values 1.02 | locus YJR043C, strain POL32, hits give low values 1.01 | locus YJR075W, strain HOC1, hits give low values 0.987 | locus YLR039C, strain RIC1, hits give low values 1.04 | locus YLR058C, strain SHM2 (second series), hits give low values 0.998 | locus YLR085C, strain ARP6, hits give low values 0.998 | locus YLR262C, strain YPT6, hits give low values 1.04 | locus YML094W, strain GIM5, hits give low values 1.01 | locus YMR219W, strain ESC1, hits give low values 0.999 | locus YMR263W, strain SAP30, hits give low values 1 | locus YNL153C, strain GIM3, hits give low values 0.994 | locus YNL298W, strain CLA4 (second series), hits give low values 1.05 | locus YNL322C, strain KRE1, hits give low values 1 | locus YNR030W, strain Alg12, hits give low values 1.01 | locus YOL006C, strain TOP1, hits give low values 1.01 | [3] 0.981 | locus YPL241C, strain CIN2, hits give low values 1 | locus YPR135W, strain CTF4, hits give low values 1
